RN4220 kill = kills Staphylococcus aureus RN4220. S. aureus RN4220 growth, OD600, 16 h. inhibition, % (concentration not given with the values). hit rate 0.33% among 330,000. AID 1259311; in the data active = inhibition above about 85%;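 also: plate controls were untreated cells for no effect and reference antibiotic for full effect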
BJeLR viability = BJeLR cell viability loss; inhibition, % (test concentration not listed); BJeLR (HRASV12) viability, CellTiter-Glo ATP luminescence, 48 h; hit rate 0.17% among 300,000; in the data active = inhibition above about 50%
ugtP null kill = compounds lethal to S. aureus RN4220 ugtP deletion mutant; OD600 growth, 16 h; growth inhibition, % (concentration not given with the values); hit rate 0.54% among 330,000; in the data active = growth inhibition above about 68%;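 also: plate controls were untreated wells for no effect and antibiotic for full effect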
PrPC surface inh = inhibitors of human cell surface prion protein PrPC; P04156; TR-FRET read-out; inhibition, % at 13.8 µM; hit rate 0.43% among 370,000; in the data active = inhibition above about 24%; also: 0% = median of the test wells and 100% = reference compound wells
3CLpro inhibitor = SARS-CoV 3CLpro protease inhibition; P0C6X7; hit rate 0.14% among 290,000; recombinant SARS-CoV 3CLpro, quenched FRET peptide cleavage; inhibition, % at 6 µM; AID 1706; in the data active = inhibition above about 12%
DUSP3 inh = blocks human VHR1 dual specificity phosphatase; recombinant VHR phosphatase, pNPP absorbance; inhibition, % at 13.3 µM; hit rate 0.52% among 290,000; in the data active = inhibition above about 50%
Target sequence (P51452 whole entry, looked up): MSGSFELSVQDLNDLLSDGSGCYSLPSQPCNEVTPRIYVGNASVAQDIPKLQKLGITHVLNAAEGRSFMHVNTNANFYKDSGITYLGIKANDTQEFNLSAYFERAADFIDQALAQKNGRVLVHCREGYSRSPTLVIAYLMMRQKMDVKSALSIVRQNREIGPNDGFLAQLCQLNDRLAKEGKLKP
Numbers without * were called inactive; x = no result given. Compounds with a hit are over-represented: about 1.4% of the library has one in this group of screens.

SMILES	RN4220 kill	BJeLR viability	ugtP null kill	PrPC surface inh	3CLpro inhibitor	DUSP3 inh
CCC(C)C(CNC(CNC)C(C)C)NCC(C)c1ccc(CC(C)C)cc1 (centres undefined)	-6.1	x	-0.6	x	x	x
COc1ccc(CN2CC(Cc3ccccc3)C(CC(=O)Nc3ccccc3)C2=O)cc1 (centres undefined)	5.9	x	0.3	x	x	x
COc1ccc(C2Cc3cc(O)cc(O)c3C(=O)O2)cc1O (centres undefined)	0.7	x	-21.3	x	x	x
CC(C)C(=O)NC(c1ccco1)c1ccc2cccnc2c1O (centres undefined)	x	6.6	x	10.5	-0.6	22.3
COC(=O)[C@@]1(Cc2ccc(F)cc2)C2c3cc(C(=O)N(C)C)n(Cc4c(CO)[nH]cc(C)c4=O)c3CC2CN1C(=O)c1ccccc1 (some centres undefined)	0.3	x	-9.8	x	x	x
COc1ccc(Cc2c(Cl)ncnc2Cl)cc1	4.3	0.1	3.5	2.1	-1.0	-0.3
CCC1=C2CCC3C(=O)N(C)C(=O)C3C2[C@@]2(Cc3ccccc3)C(=NCC(=O)OC)OC(=O)N2C1=O (some centres undefined)	3.9	x	2.1	x	x	x
C=CCn1c(CNC(=O)c2ccccc2F)nnc1SCc1nc2ccccc2c(=O)[nH]1	-3.3	-2.2	3.1	10.6	7.3	51.9*
COC(=O)c1sccc1NC(=S)N1CCCCC1C (centres undefined)	-1.0	2.2	8.1	3.9	1.6	16.1
COc1ccc(C(C(=O)NCCC(C)C)N(CCO)C(=O)c2snc(C(N)=O)c2N)cc1OC (centres undefined)	2.8	3.0	1.6	-3.0	1.8	3.5
COc1ccc(S(=O)(=O)N2CCOC2CNC(=O)C(=O)NCCc2ccccc2OC)cc1C (centres undefined)	-12.1	-30.4	-1.5	0.5	-2.6	17.3
CC(=O)N/C(=N\c1nc(C)cc(C)n1)Nc1ccc2ccccc2c1	x	7.9	x	1.3	-2.9	53.9*
Cc1ccc(/C=N/NC(=O)c2cc(-c3ccncc3)nc3ccccc23)o1	x	58.7*	x	8.9	2.7	12.6
CCC(=O)Nc1cccc(C2=NOC3(C2)CC(C(N)=O)N(C(=O)c2cc([N+](=O)[O-])cc([N+](=O)[O-])c2)C3)c1 (centres undefined)	-0.9	x	-2.7	x	x	x
CN(Cc1nc(-c2ccncc2)no1)S(=O)(=O)c1ccc(Cl)cc1	-0.2	11.9	-3.6	-3.4	-0.8	51.4*
COc1ccc(Cl)cc1NC(=O)CSc1nc2sccc2c(=O)[nH]1	5.3	-3.1	3.1	1.0	-4.5	-0.5
CCCNC1=C(C)C(=O)C2=C(C1=O)C(COC(N)=O)[C@]1(OC)C3NC3CN21 (some centres undefined)	99.4*	14.5	97.3*	0.3	1.1	20.5
O=c1ccc(-c2ccc(S(=O)(=O)N3CCN(c4ccccc4)CC3)o2)n[nH]1	2.7	-1.1	6.1	0.2	2.8	1.3
CCOc1cccc(C=NNc2ccc(S(=O)(=O)N(CC)CC)cn2)c1O	19.8	x	100.1*	x	x	x
NC(=O)CCC1NC(=O)C2CCCN2C(=O)c2cc([N+](=O)[O-])cc(I)c2NCCCCC(C(=O)NC(CC(=O)O)C(N)=O)NC1=O (centres undefined)	5.2	x	-2.2	x	x	x
Cc1cccn2c(=O)c3cc(C(=O)NCCN4CCOCC4)c(=N)n(CCCN4CCOCC4)c3nc12	-3.9	4.1	-2.2	-36.7	-6.1	55.2*
COC(=O)c1sccc1NC(=S)N1C(C)CCCC1C (centres undefined)	5.7	2.5	7.2	12.4	1.2	50.6*
C=C[C@]12CC[C@H](OC(C)=O)CC1=CCC1C2CC[C@@]2(C)C1CCC21OCCO1 (some centres undefined)	-5.1	x	92.3*	-1.3	x	x
CN(C)CCCNS(=O)(=O)c1ccc(-n2nnc3ccccc32)c([N+](=O)[O-])c1	2.9	-9.3	11.1	-45.7	2.7	58.5*
CC(=O)Nc1ccc(NC(=S)NC(=O)C2CCCC2)cc1	0.0	0.4	32.0	-5.1	1.0	59.7*
SMILES	RN4220 kill	BJeLR viability	ugtP null kill	PrPC surface inh	3CLpro inhibitor	DUSP3 inh
CC(C)CCNC(=S)Nc1ccc([N+](=O)[O-])cc1	25.2	-11.5	-0.9	-2.2	-1.3	13.3
NC(=O)c1sc2nnc(-c3ccccc3)c(-c3ccccc3)c2c1N	1.9	2.8	83.9*	-4.0	3.6	23.3
CCC(C)n1c(NC(=O)c2ccccc2)c(C#N)c2nc3ccccc3nc21 (centres undefined)	7.5	-6.7	-4.8	-0.5	-2.9	57.5*
Cc1ccc(NC(=S)NC(=O)C2CCCC2)c(Br)c1	6.8	x	93.1*	-2.5	x	x
Cc1ccc(C=C2C(Cl)=C(Cl)C(Cl)=C2Cl)cc1	96.7*	38.6	100.2*	x	1.8	-0.7
O=c1oc2cc(O)c(Cl)cc2c2ccccc12	4.7	-1.5	-9.2	3.8	0.1	-7.9
CC1CN=C(Nc2ccccc2)N1CCC1CCCCC1 (centres undefined)	1.8	x	-9.2	x	x	x
CC(=O)Oc1c(C)c2c3c(c1OC(C)=O)[C@@H](C)CC[C@@H]3[C@@H](C)C[C@H]2C=C(C)C	-10.0	x	86.4*	3.0	x	x
COC(=O)c1sccc1NC(=O)c1ccccc1C(=O)O	4.3	4.9	5.3	-1.5	x	x
Cc1ccc(S(=O)(=O)NCc2ccncc2)cc1	2.3	5.8	5.2	10.3	-2.7	23.4
COc1ccc(/C=C/c2nc3ccccc3n2C)cc1	16.6	79.6*	1.1	1.1	-2.5	26.9
O=C(C1=CC(C2CCCCC2)CC(OCCCCO)O1)N1CCOCC1 (centres undefined)	8.2	x	6.2	x	x	x
CC(C(=O)NCc1ccc(S(C)(=O)=O)cc1)C1C[C@]1(C)C(NC(=O)OCc1ccccc1)c1ccccc1 (some centres undefined)	4.5	x	3.5	x	x	x
COC(=O)c1ccccc1NC(=O)C1CCCCC1C(=O)O (centres undefined)	7.7	3.1	6.2	-0.9	4.8	-8.6
Cc1ccc2nc3c(c(N)c2c1)CCN3C	x	-1.2	x	-12.5	-6.1	58.2*
NCCCCC(NC(=O)C1CCNCC1)c1nnc(C(N)CO)o1 (centres undefined)	2.9	x	3.5	x	x	x
O=C(NCc1nc(-c2ccc(C(F)(F)F)cc2)no1)Nc1cc(Cl)cc(Cl)c1	100.5*	-4.4	99.5*	-5.3	2.1	24.6
CC(=CC=C(C#N)C#N)c1cc(C#N)c(N)o1	11.3	x	3.3	x	x	x
CC(C)Oc1ccccc1C1CC(=O)Nc2c1c(=O)n(C)c(=O)n2C (centres undefined)	-0.5	-2.5	6.6	x	-3.5	58.7*
Cc1cc(C)c2c(ccc3ccccc32)n1	x	x	x	1.8	x	x
CCOC(=O)c1c(NC(=O)CSc2nnc(-c3ccccc3)o2)sc(C(C)=O)c1C	32.5	-1.2	1.7	11.6	-2.7	-23.4
CSc1nc(Cl)c(Cc2ccc(OC(C)C)cc2)c(N(C)C)n1	-13.0	0.6	93.9*	2.8	0.1	7.8
COc1cc(C2=NC(CO)(CO)CO2)cc(OC)c1OC	4.7	-7.8	4.6	-2.6	-2.7	57.6*
